Drawing on ChEMBL document CHEMBL3988442, “University of Dundee, Small-Polar-MMV Screening Library” (2021), this text covers Percent Effect for seven molecules.

Holding throughout (set-up): scale not given: direction of the effect not stated beside the values
For assay [1], the target named is Protein translocase subunit SecA (Escherichia coli (strain K12)) (UniProt P10408). Description: Assay to Identify E. coli SecA ATPase Inhibitors. Format: functional. The settings on record: 30 µM.
The target in assay [2] is T1, Ubiquitin-activating enzyme e1, putative (Leishmania donovani (strain BPK282A1)) (UniProt E9BSI1).
T1 sequence (whole entry): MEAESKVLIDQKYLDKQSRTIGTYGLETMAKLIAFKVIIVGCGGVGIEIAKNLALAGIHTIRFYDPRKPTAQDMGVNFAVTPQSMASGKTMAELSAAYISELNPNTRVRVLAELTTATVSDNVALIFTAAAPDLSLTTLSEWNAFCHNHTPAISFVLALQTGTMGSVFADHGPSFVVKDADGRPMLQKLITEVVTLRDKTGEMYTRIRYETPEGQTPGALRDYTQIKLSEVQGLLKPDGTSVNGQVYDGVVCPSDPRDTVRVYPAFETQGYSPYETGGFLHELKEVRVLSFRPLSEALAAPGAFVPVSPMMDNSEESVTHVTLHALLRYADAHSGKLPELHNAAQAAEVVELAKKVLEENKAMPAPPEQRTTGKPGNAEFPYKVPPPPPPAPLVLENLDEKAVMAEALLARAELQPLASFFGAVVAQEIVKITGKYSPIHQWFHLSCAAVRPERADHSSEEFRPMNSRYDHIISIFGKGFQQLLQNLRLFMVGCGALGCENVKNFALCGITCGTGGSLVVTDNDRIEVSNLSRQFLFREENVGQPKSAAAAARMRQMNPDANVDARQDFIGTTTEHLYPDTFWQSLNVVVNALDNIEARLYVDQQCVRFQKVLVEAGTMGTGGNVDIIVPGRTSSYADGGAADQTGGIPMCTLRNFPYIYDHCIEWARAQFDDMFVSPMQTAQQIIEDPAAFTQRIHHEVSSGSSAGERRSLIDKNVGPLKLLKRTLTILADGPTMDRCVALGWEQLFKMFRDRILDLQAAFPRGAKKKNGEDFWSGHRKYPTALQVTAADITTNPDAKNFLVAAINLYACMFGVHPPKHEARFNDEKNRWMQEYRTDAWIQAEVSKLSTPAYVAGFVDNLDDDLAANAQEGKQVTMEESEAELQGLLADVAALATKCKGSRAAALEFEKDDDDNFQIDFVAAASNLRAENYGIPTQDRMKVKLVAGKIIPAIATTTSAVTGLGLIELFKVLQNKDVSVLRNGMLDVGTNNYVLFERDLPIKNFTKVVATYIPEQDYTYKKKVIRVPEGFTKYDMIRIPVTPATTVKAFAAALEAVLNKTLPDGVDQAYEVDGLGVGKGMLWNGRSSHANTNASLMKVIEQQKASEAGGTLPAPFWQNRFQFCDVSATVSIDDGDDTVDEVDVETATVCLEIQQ
Briefly: Leishmania donovani Ubiquitin Activating Enzyme (LdE1). Format: functional. The settings on record: 30 µM.

Assay [3] concerns the target AMP-activated protein kinase, AMPK (Homo sapiens) (UniProt P54646+O43741+P54619+Q9UGJ0+Q9Y478+Q13131+Q9UGI9). Description: AMP-dependent Kinase enzyme assay. An in vitro enzyme assay that detects ADP turnover that is directly proportional to AMPK activity. This uses naive AMPK that is activated during the assay with MK-8722. The format is functional. As to conditions: 30 µM.

Assay [4] has as its target Sialic acid-binding Ig-like lectin 9 (Homo sapiens) (UniProt Q9Y336). Briefly: Hs-Siglec9 ALPHAscreen SOP 20170721. As to conditions: 10 µM.
The subject of another assay is Trypanosoma cruzi. Description: Trypanosoma cruzi phosphomannomutase and mannose-1-phosphate guanylyltransferase assay. Format: functional. As to conditions: 10 µM.
Assay [5] has as its target T2, Arginase-2, mitochondrial (Homo sapiens) (UniProt P78540).
T2 sequence (whole entry): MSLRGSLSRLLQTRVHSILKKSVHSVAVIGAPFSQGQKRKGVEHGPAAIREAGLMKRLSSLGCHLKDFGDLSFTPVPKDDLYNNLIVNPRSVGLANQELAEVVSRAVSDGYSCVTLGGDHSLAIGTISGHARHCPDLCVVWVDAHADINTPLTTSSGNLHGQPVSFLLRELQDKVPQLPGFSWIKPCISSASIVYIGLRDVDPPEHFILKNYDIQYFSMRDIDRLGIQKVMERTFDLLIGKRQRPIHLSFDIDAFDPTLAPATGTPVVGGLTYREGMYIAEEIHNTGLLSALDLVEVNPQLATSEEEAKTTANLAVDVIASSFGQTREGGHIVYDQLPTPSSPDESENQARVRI
Description: in vitro enzyme assay to detect the production of urea directly proportional to the activity of Arginase II. Also: in the data most compounds retested in dose-response had high values. Format: functional. As to conditions: 33.3 µM.

For assay [6], the target named is T3, Proteasome subunit beta (Trypanosoma cruzi) (UniProt O96673).
T3 sequence (whole entry): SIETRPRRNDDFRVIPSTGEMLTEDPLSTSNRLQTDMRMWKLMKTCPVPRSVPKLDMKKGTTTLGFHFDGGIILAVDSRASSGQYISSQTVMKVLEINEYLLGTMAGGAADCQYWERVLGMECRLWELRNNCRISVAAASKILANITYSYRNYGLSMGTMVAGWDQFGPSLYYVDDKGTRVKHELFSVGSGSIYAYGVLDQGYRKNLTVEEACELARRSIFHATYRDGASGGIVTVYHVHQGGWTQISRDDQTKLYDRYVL
Description: Trypanosoma cruzi proteasome chymotrypsin-like activity (TcProtChymo) assay. Also: in the data most compounds retested in dose-response had high values. The format is functional. As to conditions: 9.37 µM.

The species named for a further assay is Homo sapiens. Description: To identify inhibition of the IFN signalling (Jak-Stat) pathway via expression of an eGFP reporter gene under the control of an IFN-stimulated response element (ISRE) containing MxA promoter. The format is functional. The settings on record: 30 µM. Background: Reporter assays use an easily measured gene product as a stand-in for the process of interest.

The target in assay [7] is T4, Tyrosyl-tRNA synthetase, putative (Trypanosoma cruzi (strain CL Brener)) (UniProt Q4DSP6).
T4 sequence (whole entry): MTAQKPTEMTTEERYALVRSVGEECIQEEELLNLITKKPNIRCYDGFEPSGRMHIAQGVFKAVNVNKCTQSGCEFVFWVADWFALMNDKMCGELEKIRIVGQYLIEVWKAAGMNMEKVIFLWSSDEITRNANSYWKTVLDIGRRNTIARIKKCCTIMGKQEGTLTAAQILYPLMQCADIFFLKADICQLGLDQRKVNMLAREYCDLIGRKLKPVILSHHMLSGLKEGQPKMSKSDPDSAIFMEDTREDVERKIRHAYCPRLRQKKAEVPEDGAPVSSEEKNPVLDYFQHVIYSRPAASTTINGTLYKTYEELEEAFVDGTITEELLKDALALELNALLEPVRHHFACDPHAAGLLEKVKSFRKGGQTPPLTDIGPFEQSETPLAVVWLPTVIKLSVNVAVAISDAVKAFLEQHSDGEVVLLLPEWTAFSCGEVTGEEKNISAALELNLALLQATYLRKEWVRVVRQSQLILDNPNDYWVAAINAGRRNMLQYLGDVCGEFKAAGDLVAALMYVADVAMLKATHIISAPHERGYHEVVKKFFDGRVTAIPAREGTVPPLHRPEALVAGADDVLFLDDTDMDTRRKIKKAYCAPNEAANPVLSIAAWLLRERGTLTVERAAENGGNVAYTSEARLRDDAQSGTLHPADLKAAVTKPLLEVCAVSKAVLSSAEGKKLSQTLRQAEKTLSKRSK
Briefly: Trypanosoma cruzi tyrosyl tRNA synthetase (TcYRS) _High Tyrosine SOP. Also: in the data most compounds retested in dose-response had high values. Format: functional. The settings on record: 30 µM.

Assay [8] has as its target T4, Tyrosyl-tRNA synthetase, putative (Trypanosoma cruzi (strain CL Brener)). Briefly: Trypanosoma cruzi tyrosyl tRNA synthetase (TcYRS) SOP. Format: functional. The settings on record: 30 µM.
For assay [9], the target named is Chromo domain-containing protein 1 (Saccharomyces cerevisiae (strain ATCC 204508 / S288c) (Baker's yeast)) (UniProt P32657). Briefly: ScCHD-1 Enzyme Inhibition Assay. Also: in the data most compounds retested in dose-response had high values. As to conditions: 30 µM. Format: functional.
Sequence of Chromo domain-containing protein 1 (Saccharomyces cerevisiae (strain ATCC 204508 / S288c) (Baker's yeast)) (P32657 whole entry, the tested form may be a part): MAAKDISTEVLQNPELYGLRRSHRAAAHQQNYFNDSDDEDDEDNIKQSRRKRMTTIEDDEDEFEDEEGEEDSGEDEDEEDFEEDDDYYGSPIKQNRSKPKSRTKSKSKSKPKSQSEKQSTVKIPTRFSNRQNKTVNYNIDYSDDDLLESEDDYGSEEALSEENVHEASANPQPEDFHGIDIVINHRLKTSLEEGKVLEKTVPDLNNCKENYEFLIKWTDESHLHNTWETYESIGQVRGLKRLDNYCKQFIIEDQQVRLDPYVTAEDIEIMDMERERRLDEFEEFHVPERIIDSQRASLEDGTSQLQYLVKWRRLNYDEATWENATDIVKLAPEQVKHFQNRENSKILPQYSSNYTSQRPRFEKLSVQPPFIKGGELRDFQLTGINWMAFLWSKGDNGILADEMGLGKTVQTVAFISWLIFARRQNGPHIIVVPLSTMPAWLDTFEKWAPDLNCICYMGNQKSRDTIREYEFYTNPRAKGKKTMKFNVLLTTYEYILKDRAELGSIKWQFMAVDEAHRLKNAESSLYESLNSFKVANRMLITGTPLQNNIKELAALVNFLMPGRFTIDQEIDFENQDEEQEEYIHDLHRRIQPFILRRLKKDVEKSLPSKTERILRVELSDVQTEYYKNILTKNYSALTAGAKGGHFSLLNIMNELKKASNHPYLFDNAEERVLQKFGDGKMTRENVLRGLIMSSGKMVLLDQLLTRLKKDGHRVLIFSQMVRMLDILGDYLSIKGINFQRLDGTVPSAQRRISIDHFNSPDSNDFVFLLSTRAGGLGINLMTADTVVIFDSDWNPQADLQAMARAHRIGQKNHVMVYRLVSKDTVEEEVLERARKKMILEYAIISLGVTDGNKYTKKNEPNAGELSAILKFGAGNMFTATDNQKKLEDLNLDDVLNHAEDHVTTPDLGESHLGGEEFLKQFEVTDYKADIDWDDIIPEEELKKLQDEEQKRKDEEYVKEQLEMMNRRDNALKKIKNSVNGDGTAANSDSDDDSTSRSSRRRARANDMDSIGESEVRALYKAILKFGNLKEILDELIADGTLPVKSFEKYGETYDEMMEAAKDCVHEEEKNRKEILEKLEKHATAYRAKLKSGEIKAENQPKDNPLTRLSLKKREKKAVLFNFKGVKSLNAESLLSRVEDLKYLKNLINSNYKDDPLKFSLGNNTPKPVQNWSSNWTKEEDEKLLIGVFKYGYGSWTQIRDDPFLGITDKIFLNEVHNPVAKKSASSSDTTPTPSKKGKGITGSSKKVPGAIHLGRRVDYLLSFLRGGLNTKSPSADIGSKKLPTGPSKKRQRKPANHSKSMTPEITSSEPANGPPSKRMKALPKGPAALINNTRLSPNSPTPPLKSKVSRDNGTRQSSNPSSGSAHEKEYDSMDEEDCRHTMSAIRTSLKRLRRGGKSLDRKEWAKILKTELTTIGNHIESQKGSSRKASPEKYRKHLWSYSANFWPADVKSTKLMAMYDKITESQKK

For some assays here: Potency and affinity values are given separately.

Sequence of Sialic acid-binding Ig-like lectin 9 (Homo sapiens) (Q9Y336 whole entry): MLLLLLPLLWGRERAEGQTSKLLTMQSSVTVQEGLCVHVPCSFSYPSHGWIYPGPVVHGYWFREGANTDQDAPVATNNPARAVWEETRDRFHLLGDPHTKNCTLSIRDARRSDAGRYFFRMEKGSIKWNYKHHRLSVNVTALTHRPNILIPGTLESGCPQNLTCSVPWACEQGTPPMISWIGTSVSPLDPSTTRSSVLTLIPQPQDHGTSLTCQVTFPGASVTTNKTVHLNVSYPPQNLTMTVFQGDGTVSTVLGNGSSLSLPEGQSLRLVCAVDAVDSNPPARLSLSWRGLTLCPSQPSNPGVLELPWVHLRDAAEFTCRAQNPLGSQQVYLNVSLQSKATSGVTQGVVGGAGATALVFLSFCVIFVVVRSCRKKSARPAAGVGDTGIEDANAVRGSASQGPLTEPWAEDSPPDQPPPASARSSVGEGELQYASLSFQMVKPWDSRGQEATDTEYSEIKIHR
Sequence of Protein translocase subunit SecA (Escherichia coli (strain K12)) (P10408 whole entry): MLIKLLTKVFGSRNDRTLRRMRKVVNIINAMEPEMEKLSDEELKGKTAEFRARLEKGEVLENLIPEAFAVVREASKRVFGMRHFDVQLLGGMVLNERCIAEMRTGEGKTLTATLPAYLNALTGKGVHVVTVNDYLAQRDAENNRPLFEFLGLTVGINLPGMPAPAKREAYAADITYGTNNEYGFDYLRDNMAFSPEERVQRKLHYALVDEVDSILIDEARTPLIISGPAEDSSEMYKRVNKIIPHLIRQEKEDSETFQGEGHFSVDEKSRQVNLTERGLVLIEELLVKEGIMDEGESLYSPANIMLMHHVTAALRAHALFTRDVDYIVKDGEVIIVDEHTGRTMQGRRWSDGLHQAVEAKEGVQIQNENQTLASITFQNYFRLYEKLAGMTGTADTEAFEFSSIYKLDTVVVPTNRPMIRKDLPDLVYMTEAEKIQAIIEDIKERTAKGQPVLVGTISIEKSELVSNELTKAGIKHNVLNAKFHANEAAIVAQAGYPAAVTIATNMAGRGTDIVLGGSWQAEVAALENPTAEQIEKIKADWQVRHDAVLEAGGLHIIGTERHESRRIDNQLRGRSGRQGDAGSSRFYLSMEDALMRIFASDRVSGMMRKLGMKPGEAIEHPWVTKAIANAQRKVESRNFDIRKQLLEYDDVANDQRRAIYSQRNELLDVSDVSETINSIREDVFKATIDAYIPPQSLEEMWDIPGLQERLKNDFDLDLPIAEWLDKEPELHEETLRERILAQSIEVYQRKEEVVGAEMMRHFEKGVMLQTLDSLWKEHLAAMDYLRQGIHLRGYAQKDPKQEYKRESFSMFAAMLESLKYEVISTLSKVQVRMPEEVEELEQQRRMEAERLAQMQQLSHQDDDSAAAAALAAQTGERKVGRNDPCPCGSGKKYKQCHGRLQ

Take `Cc1nc(CN2CCCN(C(=O)C(C)OCC3CC3)CC2)cs1` (configuration not stated): the Percent Effect in [1] is -1.24%; in [2], 3.8%; in assay [3], 0.098%; in assay [4] it was 0.839%; in the assay with Trypanosoma cruzi, 3.38%; in assay [5] it was 0.215%. Further, the Percent Effect in assay [6] was 10.6%; in the assay listed under Homo sapiens, 4.67%; in assay [7], 3.12%; in assay [8], 2.53%; in [9], -18.2%.
For the molecule `Cc1noc(Cl)c1CCC(=O)N1CCCCC1Cn1cccn1` (configuration not stated), the Percent Effect in assay [1] was -5.73%; in assay [2], 5.26%; in assay [3], 1.98%; in [4], -0.589%; with Trypanosoma cruzi, 1.85%; in assay [5], -2.37%. Further, the Percent Effect was 9.3% in assay [6]; -6.24% in the assay listed under Homo sapiens; 3.19% in [7]; 5.2% in assay [8]; -7.11% in assay [9].
As to `COc1ccc(C(=O)N2CCC(Nc3ccc(C)nn3)CC2)c(F)c1`, the Percent Effect was -1.36% in assay [1]; 1.27% in assay [2]; 3.77% in assay [3]; -1.89% in assay [4]; -4.21% in the assay on Trypanosoma cruzi; 2.8% in assay [5]. Besides, the Percent Effect in assay [6] is 12.7%; in the assay listed under Homo sapiens it was 25.4%; in assay [7], 7.29%; in assay [8], -2.53%; in assay [9], -10.7%.
Turning to `Cc1nn(C)c(N2CCOCC2)c1CNC1CCOc2ccccc21` (configuration not stated), the Percent Effect in assay [1] was -4.35%; in assay [2] it was 10.1%; in [3] it was -4.31%; in assay [4], 8.19%; with Trypanosoma cruzi, 1.04%; in [5], 0.38%. Moreover, the Percent Effect in [6] is 2.54%; in the assay listed under Homo sapiens, -11.4%; in [7], 7.39%; in [8] it was 11.4%; in [9] it was -3.12%.
Regarding `O=C(NCCOc1ccc(F)c(F)c1)NCc1cccc(CO)c1`, the Percent Effect in assay [1] was -2.53%; in assay [2], 2.7%; in assay [3], 1.53%; in assay [4], 4.96%; in the assay with Trypanosoma cruzi it was 1.16%; in assay [5], -2.38%. Moreover, the Percent Effect in [6] was 15.2%; in the assay listed under Homo sapiens, 19.7%; in assay [7] it was -0.529%; in assay [8] it was 7.32%; in assay [9], -4.04%.
As to `O=C(Cn1cccnc1=O)NC(Cc1ccsc1)c1ccccn1` (configuration not stated), the Percent Effect is -10% in assay [1]; 14.9% in [2]; 0.845% in [3]; 8.55% in assay [4]; 1.98% with Trypanosoma cruzi; 0.232% in assay [5]. The Percent Effect is 5.3% in [6]; 2.88% in the assay listed under Homo sapiens; 5.38% in assay [7]; 9.09% in [8]; -19.6% in [9].
Turning to `O=C(CN(Cc1ccccc1)CC1CCOCC1)Nc1nccs1`, the Percent Effect is -4.59% in assay [1]; 0% in [2]; 0.406% in assay [3]; 1.15% in [4]; -4.17% in the assay with Trypanosoma cruzi; 0.399% in [5]. The Percent Effect was 4.2% in [6]; -3.27% in the assay filed under Homo sapiens; 6.25% in [7]; 11.1% in assay [8]; -0.498% in assay [9].
